# Source: PubChem
# RE007 growth inh = less growth of the S. pombe RE007 Vpr strain. S. pombe RE007 Vpr strain, BacTiter-Glo ATP luminescence, 24 h. hit rate 0.21% among 360,000. Potency, µM (titrated, usually from 92.2 µM), inactives show at the top dose activity change, negative = less growth, most hits filed as inhibitors; active = well fitted falling curve with a large enough effect; inconclusive = small, poorly fitted or top-dose-only effect; inactive = no such curve, though single readings can be large or run the other way; note: potency is the fitted concentration of half-maximal effect; % is set by controls: 0 for no effect and ±100 for the full control effect; nearly all actives have a fitted effect of over 50% in size
#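 Fission yeast strain RE007, carrying one chromosomally integrated HIV-1 vpr copy, was seeded at OD 0.01 in PMG+AL medium with 23 nL pinned compound. After 24 h at 30 °C and 99% humidity, viability was read by BacTiter-Glo luminescence.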
# AMA1-RON2 inh = AMA1-RON2 (P. falciparum) interaction inhibition. Potency, µM (series often up to 58.2 µM), for the others: at the highest dose activity change, negative = inhibition, usual class: inhibitors. AlphaScreen AMA1-biotinylated RON2 peptide binding. AID 720542. hit rate 0.2% among 360,000;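 note: potency is the fitted concentration of half-maximal effect; 0% = vehicle wells and -100% = peptide control; nearly all actives have a fitted effect of over 45% in size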
#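 AMA1 (3D7) with his tag at 25 nM final met compounds first, then biotinylated RON2 peptide at 25 nM; detection used donor plus acceptor beads, 10 µg/mL apiece, read by AlphaScreen after 30 min at room temperature.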
# NS1 inh = blocks influenza NS1 protein function; AID 2326; hit rate 0.4% among 270,000; Potency, µM (series often up to 46.1 µM), without a hit: top-dose activity, positive = more growth; calls by dose curve; note: potency is the fitted concentration of half-maximal effect; actives are rising curves; nearly all actives have a fitted effect of over 50% in size
#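 A cell-based growth assay was used: compounds that relieve NS1-induced slow growth of budding yeast raise OD600. Assay medium was yeast nitrogen base with ammonium sulphate and -URA supplement, pH 6.0, with 2% galactose.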
# Tb PYK inh = blocks Trypanosoma brucei pyruvate kinase; TbPYK enzyme, Kinase-Glo Plus ATP luminescence, 45 min; Potency, µM (highest dose often 76.8 µM), inactives show at the highest dose activity, negative = inhibition, actives largely listed as inhibitors; hit rate 0.12% among 410,000; note: potency is the fitted concentration of half-maximal effect; % is set by controls: 0 for no effect and ±100 for the full control effect; nearly all actives have a fitted effect of over 50% in size
#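 Readout: single end-point luminescence (Kinase-Glo Plus, 10 min). Reaction conditions were TbPYK/substrate plus 130 uM ADP, 45 min at RT, pH 7.2 TEA buffer. No-enzyme wells served as controls, and data were normalized before concentration-response fitting.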
# LmPK inhibitor = LmPK (Leishmania mexicana) enzyme inhibition. Q27686. purified LmPK, Kinase-Glo ATP luminescence, 1 h. Potency, µM (series often up to 57.5 µM), inactives show at the highest dose activity change, negative = inhibition, most hits filed as inhibitors. hit rate 0.37% among 290,000. AID 1721; note: potency is the fitted concentration of half-maximal effect; % is set by controls: 0 for no effect and ±100 for the full control effect
# Target sequence (Q27686 whole entry, looked up): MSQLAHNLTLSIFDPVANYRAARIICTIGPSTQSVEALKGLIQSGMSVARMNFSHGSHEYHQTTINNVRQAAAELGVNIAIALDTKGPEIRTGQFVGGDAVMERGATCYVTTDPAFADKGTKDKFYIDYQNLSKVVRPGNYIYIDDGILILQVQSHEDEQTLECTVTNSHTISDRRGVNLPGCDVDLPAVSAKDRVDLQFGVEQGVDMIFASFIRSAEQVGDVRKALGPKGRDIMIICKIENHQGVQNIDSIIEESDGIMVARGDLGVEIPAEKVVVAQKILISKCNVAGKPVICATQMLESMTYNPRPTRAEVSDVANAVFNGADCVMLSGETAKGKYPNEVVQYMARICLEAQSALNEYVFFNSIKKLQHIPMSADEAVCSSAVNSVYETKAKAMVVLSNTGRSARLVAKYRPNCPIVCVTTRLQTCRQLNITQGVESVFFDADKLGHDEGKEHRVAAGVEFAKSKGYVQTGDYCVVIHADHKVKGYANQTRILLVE
#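 Screened at intermediate enzyme activity to detect both inhibitors and activators: LmPK at 0.1 nM, with a 0.5 nM enzyme column as activation reference. PEP 0.5 mM, ADP 0.1 mM; ATP detected by luminescence after 1 h.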
# NS1 inh valid = validation of influenza NS1 protein function inhibitors; shares compounds with NS1 inh; influenza NS1 function cell assay, 15-point titration; activity change, negative = inhibition, % at 32.9 µM; 1,400 tested, under 10 active; calls by dose curve; note: 0% is about no effect
# The depositor's hits bear a star; ? = inconclusive; . = no result given; [ ] = remark or other dose. This is a sample that favours compounds with a hit; in the whole collection about 0.92% have one here. Unless noted, calls come from the whole dose curve; as a rule, active = well fitted curve in the direction sought with a large enough effect; inconclusive = small, poorly fitted or top-dose-only effect, or another doubt; inactive = no such curve, though single readings can be large; an effect the other way counts as inactive or inconclusive.
SMILES,RE007 growth inh,AMA1-RON2 inh,NS1 inh,Tb PYK inh,LmPK inhibitor,NS1 inh valid
CCOC(=O)c1cc2c(ccn2C)n1Cc1cc(C)ccc1C,-7%,?,9%,-4%,3%,.
CCn1c(SCC(=O)N2CCC(C)CC2)nc2c(c1=O)SCC2,14%,-8%,2µM*,1%,2%,-12
O=C(c1ccc(C(F)(F)F)cc1)N1CCC(=O)N(C(COCc2ccc(C(F)(F)F)cc2)Cc2ccccc2)CC1 (stereo unspecified),-14%,1%,?,-9%,3%,-18
S=c1[nH]nc(-c2cccc(Cl)c2)n1Cc1ccccc1,4%,25%,0%,?,?,.
O=C(Nc1cccc(Cl)c1)Nc1ncc(CCNc2ncnc3ccsc23)s1,.,.,.,0%,.,.
CC(=O)Nc1ccc(-c2csc(NC(=O)C3CCN(S(=O)(=O)c4cccs4)CC3)n2)cc1,12%,?,13µM*,-3%,2%,16
O=C(CCN1CCCCC1)c1ccccc1,-9%,-4%,14%,-6%,4%,.
COc1cccc(C(=O)N2CCN=C2SCc2cccnc2)c1OC,-16%,14%,1.6µM*,-2%,-2%,-15
Cc1ccc(S(=O)(=O)c2c(C(=O)c3ccccc3)cnc3cc4c(cc23)OCCO4)cc1,16%,17%[2.32 µM],16µM*,-3%,6%,8
Cn1c(N)c(C(=O)COC(=O)c2cc(C3CC3)nc3ccccc23)c(=O)n(Cc2ccccc2)c1=O,20%,3%,11µM*,3%,-1%,10
COc1ccc(F)cc1S(=O)(=O)n1nnc2ccccc21,37%,0%,-4%,-3%,1%,.
N#Cc1nc(-c2ccco2)oc1NCCCN1CCOCC1,2%,-13%,2.5µM*,?,6%,20
Cc1ccc(NS(=O)(=O)c2ccc(N3CCN(c4ccc(O)cc4)CC3)c([N+](=O)[O-])c2)c(C)c1,-2%,?,16%,?,-2%,.
O=S(=O)(Nc1cccc(-c2ccc(N3CCCCCC3)nn2)c1)c1cccc(F)c1,2%,-7%,?,-9%,2%,-3
O=S(=O)(c1ccc(-c2csc(=Nc3ccc(OC(F)(F)Cl)cc3)n2CCCO)cc1)N1CCCC1,.,.,.,-6%,.,.
Cc1ccccc1NC(=O)c1csc2c1CCCC2,-2%,18%,-10%,1%,4%,.
O=[N+]([O-])c1cc(S(=O)(=O)Nc2ccccc2)ccc1N1CCN(c2ccc(O)cc2)CC1,5%,?,14µM*,-17%,-6%,6
Cc1ccc(/C=N/NC(=O)Cc2cccn2C)s1,-5%,-1%,2.8µM*,-11%,5%,11
CCOC(=O)NNc1ccc(N(CC)CC(C)O)nn1 (stereo unspecified),.,.,.,0%,.,.
N#CC1=C(N)OC2=C(CC/C2=C\c2ccccc2)C1c1ccccc1 (stereo unspecified),-24%,17%,0.89µM*,-1%,2%,?
Cc1c(C(=O)Nc2cccc(Cl)c2)oc2ccc(S(=O)(=O)N3CCC4(CC3)OCCO4)cc12,10%,-1%,11µM*,1%,1%,-19
Cc1c(C(=O)OCC(=O)N2CC(C)OC(C)C2)oc2ccc(Br)cc12 (stereo unspecified),-9%,4%,0.45µM*,-3%,-3%,?
Cc1cc2nnc(SCC(=O)Nc3cc(S(=O)(=O)N4CCOCC4)ccc3Cl)n2c2ccccc12,-1%,9%[2.32 µM],10µM*,?,-4%,19
Oc1ccc(Cc2nccc3cc(O)c(O)cc23)cc1O,.,.,-5%,.,.,.
Cc1ccc(NC(=O)c2cc(S(=O)(=O)N3CCCCC3)c[nH]2)cc1N(C)C,.,.,.,1%,.,.
SMILES,RE007 growth inh,AMA1-RON2 inh,NS1 inh,Tb PYK inh,LmPK inhibitor,NS1 inh valid
C[C@H]1C(=O)N(c2ccccc2)[C@@H]1c1ccccc1,20%,-7%,.,4%,.,.
Cc1ccc(C)c(N2CCN(C(=O)C3CCN(c4nc(-c5ccc(C(C)C)cc5)no4)CC3)CC2)c1,.,.,.,-2%,.,.
CC[C@H](OC(C)=O)C(C[C@H](C)NC)(c1ccccc1)c1ccccc1,.,.,.,-5%[157 µM],.,.
Cc1ccc2onc(CC(=O)N3CCN(c4cccc(Cl)c4)CC3)c2c1,.,.,.,-3%,.,.
CCOC(=O)c1csc(N/N=C2\CCCc3ccccc32)n1,.,34%,8%,0%,-1%,.
O=C(O)CCC(=O)N1CCc2cc(S(=O)(=O)NC3CCCc4ccccc43)ccc21 (stereo unspecified),11%,2%,3.5µM*,0%,0%,20
O=C(CCN1C(=O)C2CC=C(Cl)CC2C1=O)Nc1ccccc1O (stereo unspecified),1%,-7%,?,-7%,0%,9
COc1ccc(OC)c(S(=O)(=O)n2nnc3ccccc32)c1,19%,1%,?,0%,2%,-38
COc1ccc2c(c1)NC(c1cccnc1)=NC(c1ccc(F)cc1)=N2,.,.,.,0%,.,.
Cc1ccc([N+](=O)[O-])cc1N(CC(=O)Nc1ccc(S(=O)(=O)Nc2cccc(C(F)(F)F)c2)cc1)S(C)(=O)=O,13%,?,16µM*,5%,1%,10
COCCn1c(=NC(=O)c2cc(-c3cccs3)nc3ccccc23)sc2cc(S(N)(=O)=O)ccc21,-6%,13%,11µM*,11%,0%,26
N#CCC(=O)Nc1sc2c(c1C(N)=O)CCCC2,5%,105%,8.9µM*,-3%,7%,18
CN1CC[C@@]2(C)c3cc(O)ccc3N(C)C12 (stereo partly specified),.,.,13µM*,.,.,1
CCOC(=O)c1ccc(C(=O)OCC)c(NC(=S)Nc2ccc([N+](=O)[O-])cc2OC)c1,-7%,32%[11.6 µM],5µM*,-4%,1%,?
N#Cc1ccc(NCCc2ccccn2)c([N+](=O)[O-])c1,-10%,-2%,-2%,0%,-5%,.
Cc1cccc(CC(=O)Nc2cc(=O)n(C)c(=O)n2C)c1,-2%,-2%,?,-9%,-3%,-7
CC(=O)OCC12COC3c4ccccc4OC(C)(CC1C)C3C2C (stereo unspecified),29%,-2%,.,3%,-5%,.
NNC(=O)CNC(c1ccccc1)c1cc(Br)ccc1NC(=O)c1ccc(Br)cc1 (stereo unspecified),5%,7%,7.1µM*,-1%,1%,26
